About 13,000 (27%) of roughly 48,000 compounds showed an effect of 50% or more. This is one part of the list.

This test has as its system Wolbachia pipientis. In words: Anti-Wolbachia Cell-Based Screen. Also noted: scale not given: in the data most compounds retested in dose-response had high values. Conditions: 5 µM. In kind it is functional.
As for `O=C(CCCn1ccnc1)NC1CCCN(c2ccccc2Cl)C1` (centres undefined), the “Percent Effect” value is given as 86.14%.
Next, `Cc1nnc2n1CCN(C(=O)c1cn(-c3ccccc3Cl)nn1)C2`: -0.6863%; `COc1ccc2c(c1)CCCN(CC(=O)NCC1CCCO1)C2` (centres undefined): 92.35%; `Cc1nccc(-c2cccc(NCc3nc(C(C)C)no3)c2)n1`: 4.778%.
Turning to `CCC1CN(C(=O)c2ccccc2C(C)=O)CCN1C(C)C` (centres undefined), the “Percent Effect” value stood at 1.877%.
The result for `CC(C)Nc1ccc2nc(C3CCN(C(C)C)CC3)nn2c1.O=C(O)C(F)(F)F` reads 7.625%.
On to `CN(CC(=O)N1CCCCC1c1nc(C(C)(C)C)cs1)C1CC1` (centres undefined), for which the “Percent Effect” value worked out at 131.5%.
The result for `Cc1nc(C)n(CC2CCCN(Cc3ccc(C(N)=O)cc3)C2)n1` (centres undefined) reads -2.004%.
Next, `CCC(C(=O)N1CCCN(CCN(C)C)CC1)N1CCCC1=O` (centres undefined): -2.353%.
The result for `O=C(O)CCNC(=O)C1(c2cccc(Br)c2)CCOCC1` reads -13.76%.
As to `C=C/C=c1\c(=C/C)oc2c(NCc3ccccc3)nc(CC)nc12`, the “Percent Effect” value was found to be 112.6%.
With `Cc1cccc(N2CCN(CCC(=O)NCc3nnc[nH]3)CC2)c1`, the “Percent Effect” value was -0.9949%.
Next, `Cc1cc(C)cc(NC(=O)N(CCC#N)CCCN(C)C)c1`: 13.87%.
As for `Cc1cnn(CC2CCCN2C(=O)c2c(F)cccc2Cl)c1` (centres undefined), the “Percent Effect” value stood at 118.3%.
Next, `Cc1noc(C)c1C(=O)N1C[C@H]2CCC[C@@]2(COc2ccccn2)C1.O=C(O)C(F)(F)F`: -9.504%; `CCc1ccc(S(=O)(=O)Nc2cc(OC)c(OC)cc2C(=O)O)s1`: -0.559%.
Next, `CCN(CC)S(=O)(=O)N(C)Cc1ccc2c(c1)OCCO2`: 104.5%; `COc1cccc(OC)c1CN1CC(O)CN(S(C)(=O)=O)CC1=O` (centres undefined): 127.9%; `CCN1CCc2[nH]cnc2C12CCN(C(=O)CCCn1cncn1)CC2`: 0.07379%.
The result for `CCCNc1ccc(C(=O)NCCc2cccc(OC)c2)cn1` reads 121.7%.
On to `Cc1cccc(N(CCC(N)=O)CC(=O)Nc2cc(Cl)ccc2Cl)c1`, for which the “Percent Effect” value is recorded as -1.848%.
Next, `COc1cccc(C(=O)NCc2ccccc2S(=O)(=O)N(C)CCO)c1`: 1.796%; `CCCN(C(=O)c1cccnc1)c1nc2c(s1)CCc1c-2cnn1C`: 53.11%.
Consider `Cc1cnn(CC2CN(Cc3nnc(-c4occc4C)o3)CCO2)c1` (centres undefined), for which the “Percent Effect” value is recorded as -2.933%.
The result for `CCNC(=O)CCC(=O)Nc1ccc2nn(C(C)C)cc2c1` reads 9.58%; that for `CCC(=O)N1CC[C@H]2C(=O)N(Cc3ccc(OC)cc3)CCO[C@H]2C1`, 5.242%; that for `Cc1nc(NC2CCN(C(=O)C3CC3)CC2)c2cnn(C)c2n1`, 200.9%.
Regarding `CC(C)n1c2ccccc2c2c1cc(C(=O)O)n2C(=O)N(C)C`, the “Percent Effect” value worked out at 98.97%.
`CNS(=O)(=O)c1cccc(CNc2nccc(C(F)(F)F)n2)c1`: the “Percent Effect” value was -7.88%.
Next, `CCCC(O)CN1CC(C)(C)CN(C(=O)CCc2ccccc2)CC1=O` (centres undefined): 81.6%.
Next, `CC(C)[C@H]1COC(=O)N1Cc1nccn1C1CC1`: 4.052%; `COCCCN1C(=O)CC[C@H]2CN(c3cnc4ccccc4n3)CC[C@H]21`: 2.221%.
Next, `Cc1c(NC(C)C(C)C)cccc1C(=O)NCc1cnn(C)c1` (centres undefined): 6.886%.
For `CC(C)c1nnc(NCc2ccsc2)o1`, the “Percent Effect” value turned out to be -7.753%.
Regarding `CCc1noc(CS(=O)(=O)C(C)c2nc(C3CC3)no2)n1` (centres undefined), the “Percent Effect” value is recorded as -17.73%.
For `Cc1cc(C)c(C(=O)Nc2cccc(CN3CCC(CO)CC3)c2)o1`, the “Percent Effect” value is recorded as 132.4%.
The result for `Cc1nc(CCN(C)C(=O)CCNC(=O)c2ccccc2F)no1` reads -9.414%.
As to `O=C(CCn1cnnn1)N1CCCC(CO)(CCCc2ccccc2)C1` (centres undefined), the “Percent Effect” value is given as 2.487%.
Turning to `COCC(=O)NC1CC2(CCN(CCN(C)C)CC2)c2ccccc21` (centres undefined), the “Percent Effect” value came to 87.88%.
The result for `CCC(NC(=O)C1CCN(S(C)(=O)=O)CC1)c1ccc(OC)c(OC)c1` (centres undefined) reads -10.24%; that for `CC(C)NC(=O)Cn1cc(-c2ccccc2)cn1`, 1.398%; that for `CCc1ncc2c(n1)CN(CC(=O)NC1CCCCNC1=O)CC2` (centres undefined), -10.76%.
Next, `CC(C)(C)OC(=O)NC1(c2noc(-c3ccco3)n2)CCC1`: -13.08%.
On to `CCOC(C(=O)N1CCn2c(nnc2C(C)C)C1)c1ccccc1` (centres undefined), for which the “Percent Effect” value was -0.6295%.
As to `Fc1cnc(N2CC[C@@H]3OC(COCc4cccnc4)CC[C@@H]32)nc1.O=C(O)C(F)(F)F.O=C(O)C(F)(F)F` (some centres undefined), the “Percent Effect” value is on record as -10.65%.
In the case of `COc1cc(CN2CCCC2)ccc1Oc1ncccc1C(F)(F)F`, the “Percent Effect” value is listed as 26.33%.
As to `COCCN1C(=O)CC(c2cccnc2)C12CCN(C(=O)C1CC1)CC2.O=C(O)C(F)(F)F` (centres undefined), the “Percent Effect” value was 106.6%.
Next, `Nc1cc(-c2cncnc2C2CCN(C(=O)c3ccccc3)C2)ccn1` (centres undefined): 132.6%; `O=C(NCC(F)(F)F)NC1CCCc2c1cnn2CCO` (centres undefined): 2.681%.
As to `O=C(NCCNc1cnccn1)N1CCN(Cc2cccnc2)CC1`, the “Percent Effect” value is 1.12%.
Next, `Cc1noc(C)c1-c1cc(CCC2CN(C(=O)C(C)C)CCO2)ncn1` (centres undefined): 137.5%.
Next, `Cc1cc(NCCNS(=O)(=O)c2cccc(Cl)c2)nc(C)n1`: 15.59%; `Cc1cn(CC(=O)NC2CCN(C(C)C)CC2)c2ccccc12`: -15.19%; `O=c1oc(-c2ccc(F)cc2)nn1CN1CCSCC1`: 92.99%.
